Compounds without any hit were thinned out: in the full panel of roughly 83,000, 20% have a hit.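 Single-concentration screen, 48 h exposure, 96-well plates. Endpoint: percent growth. Below 10 = active.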 Values without a mark were called inactive. Calls of active or inactive are those of the source.

Assay in all cases: NCI-60 one-dose screen, 48 h (100 = growth as untreated, 0 = no growth, -100 = all killed)
Common to all, as to details: 10 µM

For assay [1], the system named is NCI-H23 lung.
For assay [2], the system named is NCI-H226 lung.
Assay [3] concerns NCI-H322M lung.
Assay [4] relates to HOP-62 NSCLC.
The test system of assay [5] is NCI-H460 lung.
Assay [6] has as its system HOP-92 NSCLC.
Assay [7] deals with NCI-H522 lung.
Assay [8] concerns A549/ATCC NSCLC.
The subject of assay [9] is 786-0 renal.
The subject of assay [10] is COLO 205 colon.

For `CC[C@]12C=CCN3CC[C@@]4(c5cc(C#CCNc6ccc(C)c(Nc7nccc(-c8cccnc8)n7)c6)c(OC)cc5N(C)[C@H]4[C@@](O)(C(=O)OC)[C@@H]1OC(C)=O)C32` (stereo not given in full), the growth was 56.3% in assay [1]; 30.6% in assay [2]; 90.8% in [3]; 64.2% in [4]; 34.1% in assay [5]; 42.2% in assay [6]. In addition, the growth is 58.5% in assay [7], 36.8% in assay [8], 46.3% in assay [9] and 31.7% in assay [10].

Take `N#Cc1c(NC(=O)c2ccc(C(F)(F)F)c(Cl)c2)sc2c1CCC(=O)C2`: the growth in [1] was -60.9% (active); in assay [2] it was -26.4% (active); in [3], 39.7%; in assay [4], -56.5% (active); in assay [5] it was -10.1% (active); in [6], -55.3% (active). Also, the growth is -71.2% (active) in assay [7], 19.3% in assay [8], -48.2% (active) in assay [9] and -94% (active) in [10].

`Nc1nc(Nc2ccc(Cl)cc2)n(Cc2cccc(Br)c2)n1`: the growth was -37.9% (active) in [1]; -12.6% (active) in assay [2]; 11.8% in [3]; -30.4% (active) in assay [4]; -65.9% (active) in assay [5]; -49.5% (active) in assay [6]. The growth in assay [7] was -46.2% (active); in [8], 8.74% (active); in assay [9], -46.8% (active); in assay [10], -68.8% (active).

Consider `COc1ccc(C(=O)CSc2nnc(-c3c[nH]c4ccccc34)n2-c2ccccc2)cc1`, for which the growth in [1] was 56.5%; in [2], 0.0587% (active); in assay [3] it was 58.3%; in assay [4] it was 8.82% (active); in assay [5], 65.5%; in assay [6] it was 7.9% (active). The growth in assay [7] is 45.7%; in [8], 74%; in assay [9], 45.2%; in assay [10] it was 84.8%.

Consider `COC(=O)C(Cc1ccc(O)c(O)c1)NC(=O)C(CSC/C=C(\C)CCCC(C)CCCC(C)CCCC(C)C)NC(C)=O` (stereo not given), for which the growth in assay [1] is 31.1%; in [2], 30.3%; in [3], 67.1%; in [4], 26.5%; in assay [5], 18.9%; in assay [6] it was 18.5%. Further, the growth is -85.6% (active) in assay [7], 18.9% in [8], 51.4% in assay [9] and 3.84% (active) in [10].

As to `CNC(=O)c1cccc(N2CCc3c2ccc(NC(=O)Nc2ccc(N4CCN(C)CC4)c(C(F)(F)F)c2)c3F)c1`, the growth was -85.6% (active) in assay [1]; 104% in [2]; -92% (active) in assay [3]; -80% (active) in [4]; -81% (active) in assay [5]; -83% (active) in assay [6]. Also, the growth in [7] was -91.7% (active); in assay [8], -86% (active); in [9] it was -95.6% (active); in assay [10], 92.7%.

Take `Cc1ccc(CNC(=O)Cc2ccc3c(c2)CN(C2CCC(=O)NC2=O)C3=O)cc1` (stereo not given): the growth in assay [1] was 66.5%; in assay [2] it was 3.79% (active); in [3], 16.1%; in [4] it was -10.2% (active); in assay [5], 95%; in [6], -22.5% (active). In addition, the growth in assay [7] was 9.7% (active); in assay [8], 10.6%; in [9], 0.61% (active); in [10] it was -12.5% (active).

Regarding `COc1ccc(C2N(c3ccc(Br)cc3)N=C(C(C)=O)N2[C@H]2[C@H](OC(C)=O)O[C@H](COC(C)=O)[C@@H](OC(C)=O)[C@@H]2OC(C)=O)cc1` (stereo not given in full), the growth in assay [1] is 75.4%; in [2], 69.6%; in [3] it was 73.7%; in [4] it was 92%; in assay [5] it was 52.1%; in assay [6], 79.2%. Besides, the growth is 48.1% in assay [7], 66.1% in assay [8], 92.6% in assay [9] and 88.1% in assay [10].

As for `O=c1oc2ccc(-c3ccc(F)cc3F)cc2c(=O)n1-c1ccc(Cl)c(C(F)(F)F)c1`, the growth is -42.7% (active) in assay [1]; -18.8% (active) in assay [2]; -2.17% (active) in assay [3]; -18.8% (active) in assay [4]; 8.48% (active) in [5]; -19.4% (active) in assay [6]. The growth in [7] is -12.6% (active); in assay [8], 15%; in assay [9], 7.66% (active); in assay [10], -81.3% (active).

For `C=C(c1ccc(OC)c(N)c1)c1cc(C)nc2ccccc12`, the growth in [1] is 12.3%; in assay [2], 22.8%; in assay [3], 37.8%; in [4] it was 30.9%; in assay [5], -4.48% (active); in assay [6] it was 53.8%. The growth in assay [7] was -29.4% (active); in assay [8], 19.9%; in [9] it was 22.6%; in assay [10] it was -79.8% (active).

As to `O=C1Nc2ccc(Cl)cc2/C1=C/c1ccc(OCc2ccc(Br)cc2F)cc1`, the growth is 7.12% (active) in assay [1]; 6.85% (active) in assay [2]; 48.2% in assay [3]; 5.12% (active) in [4]; 7.07% (active) in assay [5]; 10.9% in assay [6]. Besides, the growth is 23.3% in assay [7], 34.1% in assay [8], 2.33% (active) in [9] and 51.6% in assay [10].

Take `O=C(N/C(=C1/OCCN1Cc1ccccc1)[P+](c1ccccc1)(c1ccccc1)c1ccccc1)c1ccccc1`: the growth in assay [1] is -5.42% (active); in assay [2], -5.51% (active); in assay [3] it was 58.7%; in assay [4], 44.8%; in assay [5] it was 3.22% (active); in assay [6], -16.5% (active). Moreover, the growth is -6.25% (active) in [7], 47.6% in assay [8], 4.98% (active) in [9] and 4.11% (active) in assay [10].

Regarding `COC[C@@H](CC(C)C)N=C1NC(=O)/C(=C/c2ccc3ncoc3c2)N1`, the growth in assay [1] is -14.2% (active); in assay [2] it was 0.124% (active); in [3] it was 20.4%; in [4] it was 14.4%; in assay [5], 6.38% (active); in assay [6], 15.8%. In addition, the growth in assay [7] is -16.2% (active); in [8] it was 13.7%; in [9], 22.2%; in [10] it was -16.1% (active).
